# Experimental data published in PubChem BioAssay (NCATS).
# Results filed as inconclusive are left out. Where a call stands in place of a potency, no number is given. Activity calls are given as the source filed them. The call rests on the fitted dose curve; in most records, active means well fitted curve in the direction sought with a large enough effect; inconclusive means small, poorly fitted or top-dose-only effect, or another doubt; inactive means no such curve, though single readings can be large; an effect the other way counts as inactive or inconclusive.
# Target: Aldehyde dehydrogenase, mitochondrial (Homo sapiens) (UniProt P05091)
# Test: qHTS for Inhibitors of the Aldehyde Dehydrogenase Family (ALDH2) Primary screen (AID 2061308); further: nearly all actives have a fitted effect of over 55% in size
# Settings: ALDH2 enzyme inhibition qHTS, 1536-well; series mostly up to 56 µM
row,Compound,Potency
1,Cc1nc(C)c2c(n1)N(Cc1ccc(-c3ccccc3-c3nn[nH]n3)cc1)C(=O)CC2,inactive
2,O=c1c2ccccc2nc2sc(Nc3cccc(N4CCN5CCCCC5C4)c3)nn12 (stereo not given),inactive
3,CN(C)CC1CCN(C2CCN(C(=O)c3cccc(-c4cc(O)c5ncccc5c4)c3)CC2)CC1,inactive
4,COc1ccc(-n2ncc3c2CCCC3NC(=O)c2ccc3ncccc3c2)cc1 (stereo not given),inactive
5,O=C(/C=C/n1cnc(-c2cc(C(F)(F)F)cc(C(F)(F)F)c2)n1)NNc1cnccn1,inactive
6,CC(=O)Nc1sc2c(c1-c1nc3ccccc3s1)CCS(=O)(=O)C2,inactive
7,O=S1(=O)N=C(Oc2ccc(C(F)(F)F)cc2)c2ccccc21,inactive
8,Cc1cc(C)nc(NC(=S)N2CCN(c3nccc(C(F)(F)F)n3)CC2)c1,inactive
9,S=P(c1ccccc1)(c1ccccc1)c1nc(CCCc2ccccc2)n2ccccc12,inactive
10,Cc1ccc(OCCn2c(CCN(C)C(=O)C3CCCCC3)nc3ccccc32)cc1,inactive
11,Cc1cccc(NC(=O)CN2CCC(c3ccccn3)CC2)c1,inactive
12,Cc1nc(CN=C2NC3=C(C(=O)CCC3)C(c3[nH]ncc3Cl)N2)cs1 (stereo not given),inactive
13,O=c1c2ccccc2nc(-c2ccccc2O)n1Cc1ccccc1,inactive
14,CC(=O)O[C@@H]1c2c3c(cc(O)c2C(=O)O[C@@H]1C)O[C@@]1(C)[C@@H](O)C[C@H]2C(C)(C)C(=O)C=C[C@]2(C)[C@@H]1C3,inactive
15,Cc1cc(NS(=O)(=O)c2ccc(NC(=O)Cc3ccc(Cl)c(C(F)(F)F)c3)cc2)no1,inactive
16,CN(c1ccc(NC(=O)Nc2ccccc2)cc1)S(=O)(=O)c1cnn(-c2ccc(F)cc2)c1,inactive
17,C/C=C(/C)C(=O)O[C@H]1C=C(CO)C(=O)[C@H](OC(=O)/C(C)=C/CO)[C@H]1C(C)C,inactive
18,Oc1cccc(C2NC(=S)Nc3cccc(F)c32)c1 (stereo not given),inactive
19,c1nc(N2CCNCC2)c2cc(-c3ccc4c(c3)OCO4)ccc2n1,inactive
20,CC(C)c1ccccc1-c1ncc(F)c(NCc2ccc(-c3ccn[nH]3)cc2)n1,inactive

row,Compound,Potency
1,CNc1nccc(-c2cccc3ccccc23)n1,inactive
2,O=C(Nc1ccc(-c2nc3ccccc3[nH]2)cc1)c1ccc2cc[nH]c2c1,inactive
3,O=S(=O)(Nc1nccs1)c1ccc(NCc2ccccc2)cc1,inactive
4,Cc1cc(F)ccc1S(=O)(=O)Nc1cnccc1C(=O)Nc1nc(-c2ccccc2)cs1,inactive
5,Cc1ccc(OCCn2c(CCNC(=O)c3cccc(F)c3)nc3ccccc32)cc1,inactive
6,COc1ccccc1-c1nnc(SCC#CCOC(=O)c2ccc(F)cc2)o1,inactive
7,COc1ccc(NC(=O)c2cnn3c(C)cc(C)nc23)cc1F,inactive
8,CN(C)c1oc(-c2cccc3ccccc23)nc1C#N,inactive
9,NC(=O)C1CCN(c2nc(-c3cccc(Br)c3)cs2)CC1,inactive
10,COCCN(CCOC)c1nc(C)nc2c1nc(-c1ccccc1)n2CCN(C)C,inactive
11,Cc1ccc(OCCn2c(CCNC(=O)c3ccc(Br)o3)nc3ccccc32)cc1,inactive
12,COc1cc(O)c(C(CC(=O)N2CCCC(C)(C)C2)c2ccc3c(c2)OCO3)c(OC)c1 (stereo not given),inactive
13,CC(C)Oc1ccc(CCNC(=O)c2cc3sccc3n2Cc2ccccc2)cc1OC(C)C,inactive
14,COC(=O)c1ccccc1NC(=O)c1ccc(C#N)cc1,inactive
15,CC(=O)Nc1cccc(OC2=NS(=O)(=O)c3ccccc32)c1,inactive
16,c1nc(NCC2CCCCC2)c2cc(-c3ccc4c(c3)OCO4)ccc2n1,inactive
17,CC1=C(C(=O)Nc2nc3ccccc3s2)C(c2nn(C)cc2Cl)N=C(Nc2nc3ccccc3o2)N1 (stereo not given),inactive
18,Fc1ccc(-c2noc(CCCCSc3nnc(-c4cccc5ccccc45)o3)n2)cc1,inactive
19,O=C(OCC#CCSc1nnc(-c2cccc3ccccc23)s1)c1cccs1,inactive
20,Cc1ccc(S(=O)(=O)Nc2cnccc2C(=O)Nc2nc(-c3ccc(C)c(C)c3)cs2)cc1,inactive

# Target: Retinaldehyde dehydrogenase 3 (Homo sapiens) (UniProt P47895)
# Test: qHTS for Inhibitors of the Aldehyde Dehydrogenase Family (ALDH1A3) Primary screen (AID 2061315)
# Settings: ALDH inhibition qHTS; series mostly up to 56 µM
row,Compound,Potency
1,Cc1nc(C)c2c(n1)N(Cc1ccc(-c3ccccc3-c3nn[nH]n3)cc1)C(=O)CC2,inactive
2,O=c1c2ccccc2nc2sc(Nc3cccc(N4CCN5CCCCC5C4)c3)nn12 (stereo not given),inactive
3,CN(C)CC1CCN(C2CCN(C(=O)c3cccc(-c4cc(O)c5ncccc5c4)c3)CC2)CC1,inactive
4,COc1ccc(-n2ncc3c2CCCC3NC(=O)c2ccc3ncccc3c2)cc1 (stereo not given),inactive
5,O=C(/C=C/n1cnc(-c2cc(C(F)(F)F)cc(C(F)(F)F)c2)n1)NNc1cnccn1,inactive
6,CC(=O)Nc1sc2c(c1-c1nc3ccccc3s1)CCS(=O)(=O)C2,inactive
7,O=S1(=O)N=C(Oc2ccc(C(F)(F)F)cc2)c2ccccc21,inactive
8,Cc1cc(C)nc(NC(=S)N2CCN(c3nccc(C(F)(F)F)n3)CC2)c1,inactive
9,S=P(c1ccccc1)(c1ccccc1)c1nc(CCCc2ccccc2)n2ccccc12,inactive
10,Cc1ccc(OCCn2c(CCN(C)C(=O)C3CCCCC3)nc3ccccc32)cc1,inactive
11,Cc1cccc(NC(=O)CN2CCC(c3ccccn3)CC2)c1,inactive
12,Cc1nc(CN=C2NC3=C(C(=O)CCC3)C(c3[nH]ncc3Cl)N2)cs1 (stereo not given),inactive
13,O=c1c2ccccc2nc(-c2ccccc2O)n1Cc1ccccc1,inactive
14,CC(=O)O[C@@H]1c2c3c(cc(O)c2C(=O)O[C@@H]1C)O[C@@]1(C)[C@@H](O)C[C@H]2C(C)(C)C(=O)C=C[C@]2(C)[C@@H]1C3,inactive
15,Cc1cc(NS(=O)(=O)c2ccc(NC(=O)Cc3ccc(Cl)c(C(F)(F)F)c3)cc2)no1,inactive
16,CN(c1ccc(NC(=O)Nc2ccccc2)cc1)S(=O)(=O)c1cnn(-c2ccc(F)cc2)c1,inactive
17,C/C=C(/C)C(=O)O[C@H]1C=C(CO)C(=O)[C@H](OC(=O)/C(C)=C/CO)[C@H]1C(C)C,inactive
18,Oc1cccc(C2NC(=S)Nc3cccc(F)c32)c1 (stereo not given),inactive
19,c1nc(N2CCNCC2)c2cc(-c3ccc4c(c3)OCO4)ccc2n1,inactive
20,CC(C)c1ccccc1-c1ncc(F)c(NCc2ccc(-c3ccn[nH]3)cc2)n1,inactive

row,Compound,Potency
1,CNc1nccc(-c2cccc3ccccc23)n1,inactive
2,O=C(Nc1ccc(-c2nc3ccccc3[nH]2)cc1)c1ccc2cc[nH]c2c1,inactive
3,O=S(=O)(Nc1nccs1)c1ccc(NCc2ccccc2)cc1,inactive
4,Cc1cc(F)ccc1S(=O)(=O)Nc1cnccc1C(=O)Nc1nc(-c2ccccc2)cs1,inactive
5,Cc1ccc(OCCn2c(CCNC(=O)c3cccc(F)c3)nc3ccccc32)cc1,inactive
6,COc1ccccc1-c1nnc(SCC#CCOC(=O)c2ccc(F)cc2)o1,inactive
7,COc1ccc(NC(=O)c2cnn3c(C)cc(C)nc23)cc1F,inactive
8,CN(C)c1oc(-c2cccc3ccccc23)nc1C#N,inactive
9,NC(=O)C1CCN(c2nc(-c3cccc(Br)c3)cs2)CC1,inactive
10,COCCN(CCOC)c1nc(C)nc2c1nc(-c1ccccc1)n2CCN(C)C,inactive
11,Cc1ccc(OCCn2c(CCNC(=O)c3ccc(Br)o3)nc3ccccc32)cc1,inactive
12,COc1cc(O)c(C(CC(=O)N2CCCC(C)(C)C2)c2ccc3c(c2)OCO3)c(OC)c1 (stereo not given),inactive
13,CC(C)Oc1ccc(CCNC(=O)c2cc3sccc3n2Cc2ccccc2)cc1OC(C)C,inactive
14,COC(=O)c1ccccc1NC(=O)c1ccc(C#N)cc1,inactive
15,CC(=O)Nc1cccc(OC2=NS(=O)(=O)c3ccccc32)c1,inactive
16,c1nc(NCC2CCCCC2)c2cc(-c3ccc4c(c3)OCO4)ccc2n1,inactive
17,CC1=C(C(=O)Nc2nc3ccccc3s2)C(c2nn(C)cc2Cl)N=C(Nc2nc3ccccc3o2)N1 (stereo not given),inactive
18,Fc1ccc(-c2noc(CCCCSc3nnc(-c4cccc5ccccc45)o3)n2)cc1,inactive
19,O=C(OCC#CCSc1nnc(-c2cccc3ccccc23)s1)c1cccs1,inactive
20,Cc1ccc(S(=O)(=O)Nc2cnccc2C(=O)Nc2nc(-c3ccc(C)c(C)c3)cs2)cc1,inactive
